12-LOX inh: blocks human arachidonate 12S-lipoxygenase; P18054; Potency, µM (series often up to 108 µM), without a hit: top-dose activity change, negative = inhibition, most hits filed as inhibitors; purified 12hLO, xylenol orange hydroperoxide absorbance; actives 1.1% (n = 580,000)
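Purified human 12hLO (150 nM final) in 25 mM Hepes, 0.01% Triton X-100, pH 7.0 was preincubated 15 min at room temperature with compound. Then 40 uM arachidonic acid was added, 30 min. Hydroperoxide was read by Fe-XO absorbance ratio 573/405 nm.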
RORgamma inh: inhibitors of mouse ROR gamma transcriptional activity; Potency, µM (top dose mostly 53.6 µM), for the others: at the top dose activity change, negative = inhibition, usual class: inhibitors; P51450; actives 5.4% (n = 310,000); AID 2551; Drosophila S2 Gal4-RORgamma UAS-luciferase reporter, 20 h; further: nearly all actives have a fitted effect of over 60% in size
Target sequence (P51450 whole entry, looked up, the tested form may be a part): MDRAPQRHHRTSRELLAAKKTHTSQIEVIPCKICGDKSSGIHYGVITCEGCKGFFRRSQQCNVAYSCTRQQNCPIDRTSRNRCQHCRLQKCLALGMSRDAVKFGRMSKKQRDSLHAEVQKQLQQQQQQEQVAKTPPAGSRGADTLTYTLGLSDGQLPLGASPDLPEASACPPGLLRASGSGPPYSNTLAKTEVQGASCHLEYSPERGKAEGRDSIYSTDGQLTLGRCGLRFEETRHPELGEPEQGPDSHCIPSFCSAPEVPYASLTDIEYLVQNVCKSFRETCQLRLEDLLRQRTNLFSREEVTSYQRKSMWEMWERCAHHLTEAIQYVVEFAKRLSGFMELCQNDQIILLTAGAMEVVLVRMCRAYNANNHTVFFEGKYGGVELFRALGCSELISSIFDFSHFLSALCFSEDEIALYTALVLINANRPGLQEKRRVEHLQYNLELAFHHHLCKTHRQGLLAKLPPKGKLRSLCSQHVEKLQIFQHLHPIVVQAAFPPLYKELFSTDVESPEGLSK
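Stable Schneider cell line, Gal4 DNA-binding domain fused to ROR gamma, UAS-luciferase. Cmpd 1 hr RT → CuSO4 700 uM final → 20 hr RT → luciferase reagent 10 min → luminescence.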
Gal4-VP16 FLuc: inhibits Gal4-VP16 luciferase reporter, ROR gamma counter-screen; Drosophila S2 Gal4-VP16 UAS-luciferase, luminescence, 20 h; Potency, µM (highest dose often 53.6 µM), without a hit: at the top dose activity, negative = inhibition, most hits filed as inhibitors; actives 3.5% (n = 310,000);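 further: Gal4-VP16 expression switched on by copper sulfate through the metallothionein promoter; nearly all actives have a fitted effect of over 50% in size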
TDP1 cell noCPT: qHTS for Inhibitors of human tyrosyl-DNA phosphodiesterase 1 (TDP1): qHTS in cells in absence of CPT; DT40 Tdp1-/- hTDP1 cells, no CPT, ATP luminescence, 48 h; Potency, µM (top dose mostly 46.2 µM), for the others: at the top dose activity change, negative = growth inhibition, usual class: inhibitors; actives 15% (n = 420,000); further: nearly all actives have a fitted effect of over 55% in size
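Readout: luminescence from CellTiter-Glo after 30 min in the dark at RT. Cells: DT40 Tdp1-/- with stable hTDP1, 400/well. Exposure: compounds alone, ≥48 hr, 37 °C.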
ELG1 DNA repair: ELG1-dependent DNA repair inhibition; HEK293T ELG1-luciferase reporter, luminescence, 16 h; DNA damage induced by 5-fluorouridine; Potency, µM (titrated, usually from 46.1 µM), for inactives: at the top dose activity change, negative = inhibition, usual class: inhibitors; actives 2.3% (n = 330,000); AID 504467; further: nearly all actives have a fitted effect of over 55% in size
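Overnight (16 hr) co-exposure of 2,000 cells/well to 5-fluorouridine and compound at 37 °C preceded detection. Luciferase was quantified via ONE-Glo luminescence; loss of signal denotes inhibition.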
TDP1 cell CPT: growth inhibition of DT40 Tdp1-/-;hTDP1 cells with camptothecin (screen for TDP1 inhibitors) | chicken DT40 Tdp1-/-;hTDP1 cells + 20 nM CPT, ATP luminescence, 48 h | Potency, µM (top dose mostly 46.2 µM), without a hit: top-dose activity change, negative = growth inhibition, actives largely listed as inhibitors | actives 12% (n = 420,000) | AID 686979; further: nearly all actives have a fitted effect of over 55% in size
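Chicken DT40 Tdp1-/- cells complemented with human TDP1, 400 cells/well, exposed to compounds plus 20 nM camptothecin for at least 48 h at 37 C; viability read as ATP content by CellTiter-Glo luminescence.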
An asterisk follows results filed as active; ? = inconclusive; . = no result given; [ ] = dose if it differs, or a comment. Most compounds without a hit are left out; they make up all but 15% or so of the library. The call rests on the fitted dose curve; in most records, active means well fitted curve in the direction sought with a large enough effect; inconclusive means small, poorly fitted or top-dose-only effect, or another doubt; inactive means no such curve, though single readings can be large; an effect the other way counts as inactive or inconclusive. On the % scale 0 is the no-effect control and ±100 the full control effect; potency means the concentration at half of the fitted maximal effect.

SMILES	12-LOX inh	RORgamma inh	Gal4-VP16 FLuc	TDP1 cell noCPT	ELG1 DNA repair	TDP1 cell CPT
O=C(O)COc1ccc(/C=N/n2c(COc3ccccc3)nc3ccccc3c2=O)cc1	-1%	13%	4%	?	?	-24%
CCOC(=O)c1nnn2c1nc(Nc1cccc(C(F)(F)F)c1)c1ccccc12	-11%	18%	-2%	5.8µM*	-1%	10µM*
Fc1ccc(C2Nc3cccc4cccc(c34)N2)cc1	?	0%	6%	?	10%	?
C(=Cc1nc2ccccc2o1)c1ccc2c(c1)OCO2	1%	.	.	?	.	-12%
Cc1cc(C)cc(-n2ncc3c(NCC4CCCO4)ncnc32)c1 (stereo not drawn)	34%	.	.	.	.	.
Cc1nc([N+](=O)[O-])c(Br)n1Cc1ccccc1	211%	?	?	6.5µM*	?	5.2µM*
Cc1cc(OCC(=O)Nc2sc3c(c2C#N)CC(C)(C)NC3(C)C)c(C(C)C)cc1Cl	33%	-37%	-26%	16µM*	-1%	?
CCOC(=O)c1cccc(NS(=O)(=O)c2c(C)nc3sc(C)cn3c2=O)c1	-17%	.	.	23µM*	.	13µM*
CCN(CC)CCNC(=O)c1cc2c(s1)-c1ccccc1SC2	34%	-25%	0%	16µM*	-1%	23µM*
Cc1cccc(/C=C2\CCC(=C3SCCCS3)C2=O)c1	0%	0.28µM*	3.5µM*	15µM*	?	?
CN(CC(=O)Nc1cccc2ccccc12)C(=O)c1ccc(NS(=O)(=O)c2ccc(F)cc2)cc1	-2%	.	.	.	.	.
COc1ccccc1CNC(=O)CN(c1ccccc1)S(=O)(=O)N(C)C	49%	.	.	.	.	.
Cc1ccccc1C1C2=C(CC(C)(C)CC2=O)OC2=C1C(=O)CC(C)(C)C2	-3%	.	.	.	.	.
O=C(CCc1nc(-c2ccccc2F)no1)Nc1cccc(C(F)(F)F)c1	-1%	.	.	15µM*	.	18µM*
CCOC(=O)c1cccc(Nc2ncnc3ccc(C)cc23)c1	0%	?	-1%	21µM*	?	15µM*
NC(N)=N/N=C/c1ccc(OCc2ccccc2)c(OCc2ccccc2)c1	?	?	?	18µM*	?	?
Cc1cccc2cc(CN(Cc3ccc(F)cc3)C(=O)N(C)C)c3nnnn3c12	0%	-1%	-2%	21µM*	-18%	23µM*
COc1ccc(S(=O)(=O)N2CCC(Oc3ncccc3C(=O)N3CCOCC3)C2)cc1 (stereo not drawn)	41%	.	.	.	.	.
CS(=O)(=O)c1ccccc1C(=O)N(CCc1ccccc1)Cc1ccccc1	-14%	20%	-6%	-29%	1%	-19%
O=C(OCc1c(F)cccc1Cl)c1ccc(C2Nc3ccccc3S(=O)(=O)N2)cc1 (stereo not drawn)	-6%	.	.	.	.	.
CCSc1nc2n(n1)C(c1ccc(CC)cc1)C(C(=O)Nc1ccccc1OC)=C(C)N2 (stereo not drawn)	-3%	.	.	23µM*	.	16µM*
CC1CN(c2nc3ccccc3nc2SCC(=O)Nc2ccc(F)cc2)CC(C)O1 (stereo not drawn)	4%	-26%	3%	?	16µM*	15µM*
Cc1ccnc(NC(=O)C2CCN(C(=O)C3CC3)CC2)c1	18%	.	.	.	.	.
